Sampled rows, rich in hits. Any-hit rate of the full collection: about 3%.
KCNH2 3.1 block = KCNH2 3.1 (human) potassium channel inhibition | activity change, % (tested at about 1.8 µM) | U2OS KCNH2 3.1, thallium flux FluxOr; active compounds read low | 340,000 tested, 0.95% active | AID 720553;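 active = maximum activity change below -70%; inconclusive = maximum activity change from -70% to -50%; inactive = maximum activity change above -50%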;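 also: thallium influx rate constant from kinetic fluorescence after stimulation buffer; % is scaled to controls: 0 for no effect and ±100 for the full control effect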
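Kinetic fluorescence (2 min after stimulation buffer) measures Tl+ influx through KCNH2 3.1 expressed by viral transduction in U2OS cells; the rate constant is normalized against DMSO controls serving as positive and negative references.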
ClpP mod = qHTS Assay for Activators of ClpP; ATP-dependent Clp protease proteolytic subunit (Bacillus subtilis (strain 168)), P80244; purified B. subtilis ClpP, FRET peptide cleavage, 20 min; Potency, µM (top dose mostly 57.5 µM), inactives show top-dose activity change, negative = active; 340,000 tested, 1.9% active; active = well fitted falling curve with a large enough effect; inconclusive = small, poorly fitted or top-dose-only effect; inactive = no such curve, though single readings can be large or run the other way; also: potency is read from the fitted curve at half-maximal effect; the source files actives as falling curves though it sought activators and does not explain the sign; nearly all actives have a fitted effect of over 65% in size
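FRET quenching reversal measured ClpP activation: 10 microg/mL B. subtilis ClpP at pH 8 with the FRET-FV decapeptide, read at 430 nm after 320 nm excitation. The 20-min minus 0-min signal was scaled between DMSO/no-enzyme wells and ADEP (5.8 microM final).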
KCNH2 WT inh = inhibitors of human wildtype KCNH2 potassium channel; 340,000 tested, 0.37% active; Q12809; activity change, % at 1.84 µM; AID 720551; U2OS, BacMam KCNH2, thallium flux FluxOr; active compounds read low;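 active = maximum activity change below -70%; inconclusive = maximum activity change between -70% and -50%; inactive = maximum activity change above -50%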; also: % is scaled to controls: 0 for no effect and ±100 for the full control effect
Target sequence (Q12809 whole entry, looked up): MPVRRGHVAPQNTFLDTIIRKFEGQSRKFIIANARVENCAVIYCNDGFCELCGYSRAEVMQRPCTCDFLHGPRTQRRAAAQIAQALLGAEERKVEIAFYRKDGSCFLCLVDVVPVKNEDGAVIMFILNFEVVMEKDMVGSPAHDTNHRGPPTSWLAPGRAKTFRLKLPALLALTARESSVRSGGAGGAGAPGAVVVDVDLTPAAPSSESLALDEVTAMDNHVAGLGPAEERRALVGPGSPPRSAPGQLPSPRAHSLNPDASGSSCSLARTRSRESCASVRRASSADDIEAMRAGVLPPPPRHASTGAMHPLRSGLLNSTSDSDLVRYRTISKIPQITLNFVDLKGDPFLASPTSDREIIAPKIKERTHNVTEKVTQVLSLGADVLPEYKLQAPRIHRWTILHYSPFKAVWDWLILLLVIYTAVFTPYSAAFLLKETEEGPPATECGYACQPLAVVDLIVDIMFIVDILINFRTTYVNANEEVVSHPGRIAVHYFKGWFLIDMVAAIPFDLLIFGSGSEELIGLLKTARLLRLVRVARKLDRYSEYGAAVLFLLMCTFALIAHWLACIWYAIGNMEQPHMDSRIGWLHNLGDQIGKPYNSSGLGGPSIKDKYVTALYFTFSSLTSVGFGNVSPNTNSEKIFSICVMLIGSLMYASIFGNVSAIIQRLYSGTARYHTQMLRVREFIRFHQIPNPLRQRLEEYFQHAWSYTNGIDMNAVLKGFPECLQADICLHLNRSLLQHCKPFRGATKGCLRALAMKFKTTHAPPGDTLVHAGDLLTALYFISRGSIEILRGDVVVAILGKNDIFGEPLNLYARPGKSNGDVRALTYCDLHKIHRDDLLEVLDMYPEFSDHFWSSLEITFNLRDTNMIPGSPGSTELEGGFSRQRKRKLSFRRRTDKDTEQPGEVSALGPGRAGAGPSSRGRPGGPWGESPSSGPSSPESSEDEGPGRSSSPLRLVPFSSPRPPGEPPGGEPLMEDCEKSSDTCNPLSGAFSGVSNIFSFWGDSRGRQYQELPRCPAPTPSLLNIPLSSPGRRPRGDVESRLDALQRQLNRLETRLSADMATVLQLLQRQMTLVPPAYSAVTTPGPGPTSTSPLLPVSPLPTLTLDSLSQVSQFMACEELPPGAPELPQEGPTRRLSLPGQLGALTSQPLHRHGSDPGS
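U2OS cells were transduced with wild-type KCNH2 virus (2.03 x 10^8 / mL) for 4 h at room temperature, then cultured overnight at 37 C. Thallium flux was read with FluxOr dye. Rate constants were normalized to DMSO controls.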
ALOX12 inh = blocks human arachidonate 12S-lipoxygenase | P18054 | purified 12hLO, xylenol orange hydroperoxide absorbance | Potency, µM (doses to about 108 µM), for inactives: top-dose activity change, negative = inhibition, hits mostly inhibitors | 580,000 tested, 1.1% active | AID 1671190; active = well fitted inhibition curve with a large enough effect; inconclusive = small, poorly fitted or top-dose-only effect, or another doubt; inactive = no such curve, though single readings can be large or run the other way; also: potency is read from the fitted curve at half-maximal effect; % is scaled to controls: 0 for no effect and ±100 for the full control effect
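Purified human 12hLO (150 nM final) in 25 mM Hepes, 0.01% Triton X-100, pH 7.0 was preincubated 15 min at room temperature with compound. Then 40 uM arachidonic acid was added, 30 min. Hydroperoxide was read by Fe-XO absorbance ratio 573/405 nm.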
Chronic BCR inh = chronic active BCR signaling inhibition; ABC-DLBCL IkBa-CBG/CBR reporter, luminescence ratio, 4 h; 340,000 tested, 0.05% active; Potency, µM (titrated, usually from 46.1 µM), inactives show at the highest dose activity change, negative = inhibition, hits mostly inhibitors; active = well fitted inhibition curve with a large enough effect in the signal ratio, with a control signal flat, not every such curve was filed as active; inconclusive = small, poorly fitted or top-dose-only effect, or effect the other way, or a change in a side signal; the % refers to the signal ratio;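 also: potency is read from the fitted curve at half-maximal effect; plate controls were basal doxycycline-induced cells for no effect and cells given 10 µM MG132 for full effect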
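Cell line TMD8 (human ABC DLBCL), stably expressing tet-inducible CBG68-IkBa fusion and CBR; IMDM/0.5% FBS; cpd up to 46 uM; dox induction, 4 h, 37C/5% CO2; dual luminescence; green/red ratio; MG132 control.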
LDHA block = inhibitors of human lactate dehydrogenase A. P00338. purified LDHA, NADH/diaphorase-resazurin fluorescence; active compounds read low. activity change, % (values are at about 110 or 230 µM). 480,000 tested, 0.15% active. AID 1347041; in the data active = activity change below about -30%; inconclusive = mostly about -25% to -30%;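 also: plate controls were DMSO wells for no effect and wells without enzyme for full effect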
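Remaining NADH was detected by diaphorase (0.133 mg/mL) converting 37 µM resazurin to fluorescent resorufin, read at 0 and 20 minutes. The preceding 5-minute room-temperature reaction used 2 nM LDHA, 0.2 mM sodium pyruvate and 0.06 mM NADH at pH 7.4.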
* hit, by the source's call; ? = inconclusive; . = no result shown; ! = not confirmed by another sample; [ ] = remark or other dose.

SMILES	KCNH2 3.1 block	ClpP mod	KCNH2 WT inh	ALOX12 inh	Chronic BCR inh	LDHA block
O=C(CCC[C@@H]1[C@H]2CCCN3CCC[C@@H](CN1C(=O)c1cccnc1)[C@@H]23)NC1CCCCC1	.	.	.	51%	.	.
CC(C)(C)c1ccc(SCC(=O)NC(C)(C#N)C2CC2)cc1 (stereo not given)	.	.	.	1%	.	-21
CCN(CC)c1ccc(C2CC(=O)Nc3cc(OC)c(OC)cc32)cc1 (stereo not given)	-8	1%	9	?	-3%	2
COc1cccc(C(=O)Nc2ccc3oc(-c4ccc(F)cc4)cc(=O)c3c2)c1	.	.	.	-55%	.	-35*
O=S(=O)(NCc1ccc2c(c1)OCO2)c1cccc(S(=O)(=O)N2CCOCC2)c1	-1	1%	-10	?	-2%	-2
Cn1c2c(c3cc(F)ccc31)CN(C(=O)Nc1cccc(Cl)c1)CC2	.	.	.	107%	.	.
CCOC(=O)N1CCC(NC(=O)c2cc3cc(OC)ccc3[nH]2)CC1	.	.	.	-26%	.	9
CC(C)(C)NC(=O)c1cccc(NC(=O)c2ccc(Cl)c(Cl)c2)c1	.	.	.	?	.	3
Cc1cc(CSCC(=O)Nc2c(C)cccc2C)on1	.	.	.	0%	.	-13
COc1ccc(C(c2nnnn2C2CCCC2)N2CCC(C)CC2)c(OC)c1 (stereo not given)	-12	18µM*	6	0%	5%	0
CCOC(=O)c1[nH]c2ccc(C)cc2c1NC(=O)CN1CCCCC1	0	32µM*	1	-3%	-5%	-2
CNc1sc(C(C)=O)cc1C	.	.	.	13µM*	.	-1
Cc1ccc(C(=O)Oc2ccc(C(=O)COC(=O)C3CC(=O)N(Cc4ccco4)C3)cc2)cc1 (stereo not given)	-87*	-2%	-1	.	?	-3
Cn1c(=O)c(NCCc2ccccc2)c2c3c(cccc31)C(=O)c1ccccc1-2	-83*	0%	-70*	-2%	20%	-4
O=c1oc2c3c4c(cc2s1)CCCN4CCC3	0	1%	3	18µM*	?	10
Cc1c(C#N)c(O)[nH]c(=O)c1N=Nc1ccc(Cl)c(C(=O)O)c1	-10	-1%	-11	?	0%	-3
O=S(=O)(NCCN1CCOCC1)c1ccc(F)c(Cl)c1	-30	.	-4	20µM*	6%	-6
Cc1ccc2c(n1)sc1c(-c3ccccc3)c(C#N)c(N)nc12	12	35µM*	-9	-17%	?	-6
COc1ccc(-c2cc(=S)ss2)cc1	.	.	.	18µM*!	.	.
O=C(Nc1ccc2oc(C3CC3)nc2c1)c1ccc(=O)[nH]n1	.	.	.	-7%	.	7
COc1ccccc1CNC(=O)Cn1ccc2cccc(OC)c21	.	.	.	6%	.	4
CCN1CCN(CC(=O)Nc2ccc(OC(F)(F)F)cc2)CC1	3	-2%	53	0.5µM*	?	-18
CCc1cc(=O)oc2c(C)c(OCc3ccc(OC)cc3)ccc12	.	.	.	27%	.	9
CCN1C(=O)/C(=C/c2cnn(CC)c2C)SC1=S	21	-1%	4	-11%	2%	-11
COc1ccc(-c2nnc(NC(=O)CSc3ccccc3)s2)cc1OC	-15	22µM*	4	18%	?	-5
SMILES	KCNH2 3.1 block	ClpP mod	KCNH2 WT inh	ALOX12 inh	Chronic BCR inh	LDHA block
C=CCOC(=O)C(C#N)c1nc2ccccc2nc1N1CCC(Cc2ccccc2)CC1 (stereo not given)	.	.	.	0%	.	-4
O=C(CN1C2=NCCCN2c2ccccc21)c1ccc(Br)s1	-86*	-1%	15	0%	-1%	-5
CCOC(=O)Cn1cnc2c1c(=O)n(C)c(=O)n2C	.	.	.	9%	.	3
O=[N+]([O-])c1ccc(OCC2CC(c3ccccc3)=NO2)cc1 (stereo not given)	-3	.	-19	?	?	0
CCOC(=O)C1(Cc2cccc(OC)c2)CCN(Cc2cc(OC)ccc2OC)CC1	?	.	20	-4%	6%	-8
COc1ccc(Cn2c(N)c(C#N)c3nc4ccccc4nc32)cc1OC	-5	14µM*	-2	-18%	-2%	11
CC(C)(C)c1[nH]nc(C(=O)O)c1Br	.	.	.	?	.	-9
Cc1[nH]c2c(ccc3ccccc32)c1C	.	.	.	16µM*	.	1
COC(=O)C(N)Cc1ccc(O)cc1 (stereo not given)	-1	3%	0	0%	1%	1
CC1(C)CC(=O)c2cc(OCC(=O)N3CCOCC3)ccc2O1	7	28µM*	-13	9%	-19%	-8
NS(=O)(=O)c1ccc(NC(=O)CN2CCN(S(=O)(=O)/C=C/c3ccccc3)CC2)cc1	-3	.	18	-1%	1%	-16
CCOC(=O)COc1cc(C)cc2oc(=O)cc(-c3ccccc3)c12	.	.	.	-4%	.	-4
Cn1c(=O)c(=O)n(C)c2cc(N3CCCC3)c(NS(=O)(=O)c3ccc(Cl)cc3)cc21	-14	2%	-6	40µM*	-1%	11
CCn1c(N2CCN(S(=O)(=O)CC)CC2)nc2ccccc21	2	-6%	-2	11%	-1%	-4
CS(=O)(=O)Nc1ccccc1C(=O)NCc1ccco1	-4	28µM*	10	-10%	-7%	-2
CCN(CC)c1ccc(NC(=O)COc2ccc3c(=O)c(Oc4ccccc4F)c(C)oc3c2)cc1	.	.	.	?	.	1
COc1ncc(-c2ccc3ncn(C4CC4)c(=O)c3n2)cn1	.	.	.	22%[176 µM]	.	.
CCOC(=O)Cn1c(=O)c(-c2cc(Br)ccc2N)nc2ccccc21	-40	0%	-242*	-4%	-6%	-2
COCCNC(=S)Nc1ccc(N2CCOCC2)c(S(=O)(=O)Nc2ccc(Cl)cc2)c1	-2	1%	8	5µM*	.	-11
NC(=O)NNC(=S)Nc1ccc(Cl)cc1Cl	.	.	.	?	.	3
CCCc1sc(C(=O)Nc2ccccc2O)cc1CC	.	.	.	13µM*	.	4
CCCn1nc(C(=O)Nc2cc(S(=O)(=O)N3CCCCC3)ccc2C)c2ccccc2c1=O	.	.	.	?	.	11

Screens: PubChem BioAssay, National Center for Advancing Translational Sciences (NCATS)
